Measured values taken from PubChem BioAssay (EPA / NIEHS).
Active and inactive are the calls of the source. Rule for the calls: active = hit-call score of the fitted dose curve at least 0.9, where 1 is the maximum; inactive = score below 0.9.

Legend:
Details in all cases: mRNA level, 48 h; actives raise or lower the signal
[1] = read-out: Cytochrome P450 (CYP1A1), CYP1A1 (gene 1543); test: LTEA_HepaRG_CYP1A1: Life Technologies and Expression Analysis (LTEA) Assay for Cytochrome P450 (CYP1A1) using HepaRG (AID 2283454)
Method in brief: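 HepaRG, 48 h post-plating switched to serum-free induction medium; 8-pt conc-response (top 100 uM, half-log, 0.5% DMSO), duplicates, 48 h. Lysis in RLT, TaqMan qRT-PCR for CYP1A1; gain or loss vs DMSO.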

[2] = read-out: CFLAR gene, CFLAR (gene 8837); test: LTEA_HepaRG_CFLAR: Life Technologies and Expression Analysis (LTEA) Assay for CFLAR gene using HepaRG (AID 2283455)
Method in brief: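 qRT-PCR read-out (Fluidigm/TaqMan) of CFLAR mRNA, normalized to three housekeeping genes, in differentiated human HepaRG cells after 48 h chemical exposure; 8-point half-log series from 100 uM in 0.5% DMSO; bidirectional curve fitting versus DMSO.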

[3] = read-out: Forkhead box O1 (FOXO1), FOXO1 (gene 2308); test: LTEA_HepaRG_FOXO1: Life Technologies and Expression Analysis (LTEA) Assay for Forkhead box O1 (FOXO1) using HepaRG (AID 2283456)
Method in brief: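 HepaRG, 48 h exposure, 8-pt half-log series from 100 uM in 0.5% DMSO, duplicates; Fluidigm qRT-PCR mRNA, housekeeping-normalised; bidirectional fit vs DMSO baseline.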

[4] = read-out: Forkhead box O3 (FOXO3), FOXO3 (gene 2309); test: LTEA_HepaRG_FOXO3: Life Technologies and Expression Analysis (LTEA) Assay for Forkhead box O3 (FOXO3) using HepaRG (AID 2283459)
Method in brief: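 qRT-PCR readout of FOXO3 transcript, normalized to three housekeeping genes (ACTB, GAPDH, POLR2A); gain or loss fitted against 0.5% DMSO vehicle. HepaRG cells, 48 h chemical exposure, 8-point half-log series, top 100 uM.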

[5] = read-out: ABC Transporter (ABCB1), ABCB1 (gene 5243); test: LTEA_HepaRG_ABCB1: Life Technologies and Expression Analysis (LTEA) Assay for ABC Transporter (ABCB1) using HepaRG (AID 2283460)
Method in brief: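 HepaRG, 48 h exposure, 8-pt half-log series from 100 uM, 0.5% DMSO vehicle, duplicates. Readout: ABCB1 transcript by Fluidigm TaqMan qRT-PCR, housekeeping-normalized; bidirectional curve fit vs DMSO baseline.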

[6] = read-out: growth arrest and DNA damage 45 (GADD45B), GADD45B (gene 4616); test: LTEA_HepaRG_GADD45B: Life Technologies and Expression Analysis (LTEA) Assay for growth arrest and DNA damage 45 (GADD45B) using HepaRG (AID 2283461)
Method in brief: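 HepaRG, ~100,000 cells/well, 48 h plating; serum-free induction medium; cpd 100 uM top, half-log x8, 0.5% DMSO, duplicate, 48 h; lysis in RLT, RNA isolation, qRT-PCR; norm ACTB/GAPDH/POLR2A; bidirectional fit vs DMSO.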

[7] = read-out: ABC Transporter (ABCC3), ABCC3 (gene 8714); test: LTEA_HepaRG_ABCC3: Life Technologies and Expression Analysis (LTEA) Assay for ABC Transporter (ABCC3) using HepaRG (AID 2283462)
Method in brief: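 Human HepaRG, 48 h dosing, 8-pt half-log series from 100 uM, 0.5% DMSO vehicle, duplicates. ABCC3 mRNA by TaqMan qRT-PCR, housekeeping-normalized; bidirectional curve fit vs DMSO.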

[8] = read-out: ABC Transporter (ABCB11), ABCB11 (gene 8647); test: LTEA_HepaRG_ABCB11: Life Technologies and Expression Analysis (LTEA) Assay for ABC Transporter (ABCB11) using HepaRG (AID 2283463)
Method in brief: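 HepaRG, 48 h exposure, 8-pt half-log CRC top 100 uM, 0.5% DMSO vehicle, duplicates. Readout: TaqMan qRT-PCR of ABCB11 mRNA, housekeeping-normalized (ACTB/GAPDH/POLR2A). Bidirectional fit vs DMSO baseline.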

[9] = read-out: ABC Transporter (ABCC2), ABCC2 (gene 1244); test: LTEA_HepaRG_ABCC2: Life Technologies and Expression Analysis (LTEA) Assay for ABC Transporter (ABCC2) using HepaRG (AID 2283464)
Method in brief: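 HepaRG, 48 h post-plating; serum-free induction medium; cpd 8-pt, 100 uM top, half-log, 0.5% DMSO, duplicate, 48 h. Readout: ABCC2 mRNA by qRT-PCR, norm. ACTB/GAPDH/POLR2A. Bidirectional fit vs DMSO baseline.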

[10] = read-out: Broad substrate specificity ATP-binding cassette transporter ABCG2 (Homo sapiens) (UniProt Q9UNQ0); test: LTEA_HepaRG_ABCG2: Life Technologies and Expression Analysis (LTEA) Assay for ABC Transporter (ABCG2) using HepaRG (AID 2283465)
Method in brief: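 HepaRG, 48 h exposure, 8-pt half-log series from 100 uM, 0.5% DMSO vehicle, duplicates. Readout: ABCG2 transcript by qRT-PCR (Fluidigm array), housekeeping-normalized; bidirectional curve fit relative to DMSO baseline.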

[11] = read-out: ATP-citrate lyase (ACLY), ACLY (gene 47); test: LTEA_HepaRG_ACLY: Life Technologies and Expression Analysis (LTEA) Assay for ATP-citrate lyase (ACLY) using HepaRG (AID 2283466)
Method in brief: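 qRT-PCR readout of ACLY transcript after 48 h chemical treatment of HepaRG cells; expression normalized to three housekeeping genes. Eight-point half-log series, highest 100 uM, 0.5% DMSO vehicle. Gain or loss fitted against DMSO baseline.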

[12] = read-out: Alkaline Phosphatase, Placental (ALPP) gene, ALPP (gene 250); test: LTEA_HepaRG_ALPP: Life Technologies and Expression Analysis (LTEA) Assay for Alkaline Phosphatase, Placental (ALPP) gene using HepaRG (AID 2283468);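 for AC50: differentiated human HepaRG liver cells in serum-free induction medium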
Method in brief: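 HepaRG, 48 h plating then 48 h dosing, serum-free induction medium, 0.5% DMSO. 8 conc, half-log, max 100 uM, duplicates. Endpoint: ALPP transcript by qRT-PCR, housekeeping-normalized; gain or loss fitted vs DMSO.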

[13] = read-out: Bcl-2 (BAD) gene, BAD (gene 572); test: LTEA_HepaRG_BAD: Life Technologies and Expression Analysis (LTEA) Assay for Bcl-2 (BAD) gene using HepaRG (AID 2283469)
Method in brief: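 HepaRG, 48 h exposure, 8-pt half-log curve from 100 uM in 0.5% DMSO, duplicates. Readout: TaqMan qRT-PCR for BAD mRNA, housekeeping-normalised (ACTB/GAPDH/POLR2A); gain or loss fitted against DMSO baseline.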

[14] = read-out: Bcl-2 (BAX) gene, BAX (gene 581); test: LTEA_HepaRG_BAX: Life Technologies and Expression Analysis (LTEA) Assay for Bcl-2 (BAX) gene using HepaRG (AID 2283470)
Method in brief: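 Cells were thawed, plated for 48 h, moved to serum-free induction medium and dosed for 48 h (highest concentration 100 uM, half-log steps, 0.5% DMSO). Total RNA was then analysed for BAX expression by qRT-PCR.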

[15] = read-out: Alpha-fetoprotein (AFP) gene, AFP (gene 174); test: LTEA_HepaRG_AFP: Life Technologies and Expression Analysis (LTEA) Assay for Alpha-fetoprotein (AFP) gene using HepaRG (AID 2283472)
Method in brief: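 Chemicals were tested on differentiated HepaRG cells for 48 hours at eight concentrations up to 100 uM, with 0.5% DMSO as vehicle. AFP expression was then quantified by qRT-PCR and analyzed for gain or loss relative to DMSO.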

[16] = read-out: BCL2L11 (gene 10018); test: LTEA_HepaRG_BCL2L11: Life Technologies and Expression Analysis (LTEA) Assay for Bcl-2 (BCL2L11) gene using HepaRG (AID 2283473)
Method in brief: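 Read-out is BCL2L11 transcript level by qRT-PCR, normalized to three housekeeping genes and fitted bidirectionally against 0.5% DMSO vehicle. HepaRG cells received chemicals for 48 h in serum-free induction medium, 100 uM down in half-log dilutions.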

[17] = read-out: adenosine kinase (ADK) gene, ADK (gene 132); test: LTEA_HepaRG_ADK: Life Technologies and Expression Analysis (LTEA) Assay for adenosine kinase (ADK) gene using HepaRG (AID 2283471)
Method in brief: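 Differentiated HepaRG cells dosed 48 h in serum-free induction medium, 0.5% DMSO vehicle, eight half-log concentrations from 100 uM, in duplicate. ADK mRNA by TaqMan qRT-PCR normalised to ACTB, GAPDH, POLR2A; bidirectional fit versus DMSO.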

[18] = read-out: Peroxisomal acyl-coenzyme A oxidase 1 (ACOX1) gene, ACOX1 (gene 51); test: LTEA_HepaRG_ACOX1: Life Technologies and Expression Analysis (LTEA) Assay for Peroxisomal acyl-coenzyme A oxidase 1 (ACOX1) gene using HepaRG (AID 2283467)
Method in brief: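 HepaRG, 48 h chemical exposure, 8-pt half-log series from 100 uM top, 0.5% DMSO vehicle, duplicates. Readout: ACOX1 mRNA by Fluidigm qRT-PCR, housekeeping-normalized; bidirectional fit vs DMSO baseline.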

[19] = read-out: growth arrest and DNA damage 45 (GADD45A), GADD45A (gene 1647); test: LTEA_HepaRG_GADD45A: Life Technologies and Expression Analysis (LTEA) Assay for growth arrest and DNA damage 45 (GADD45A) using HepaRG (AID 2283458)
Method in brief: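 Transcript induction or loss, quantified by TaqMan qRT-PCR against three housekeeping genes, is the read-out. HepaRG cells received chemicals for 48 h across eight half-log concentrations from 100 uM in 0.5% DMSO; gain and loss fitted relative to DMSO.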

Measured: AC50

Chain of Broad substrate specificity ATP-binding cassette transporter ABCG2 (Homo sapiens) (Q9UNQ0 whole entry, looked up): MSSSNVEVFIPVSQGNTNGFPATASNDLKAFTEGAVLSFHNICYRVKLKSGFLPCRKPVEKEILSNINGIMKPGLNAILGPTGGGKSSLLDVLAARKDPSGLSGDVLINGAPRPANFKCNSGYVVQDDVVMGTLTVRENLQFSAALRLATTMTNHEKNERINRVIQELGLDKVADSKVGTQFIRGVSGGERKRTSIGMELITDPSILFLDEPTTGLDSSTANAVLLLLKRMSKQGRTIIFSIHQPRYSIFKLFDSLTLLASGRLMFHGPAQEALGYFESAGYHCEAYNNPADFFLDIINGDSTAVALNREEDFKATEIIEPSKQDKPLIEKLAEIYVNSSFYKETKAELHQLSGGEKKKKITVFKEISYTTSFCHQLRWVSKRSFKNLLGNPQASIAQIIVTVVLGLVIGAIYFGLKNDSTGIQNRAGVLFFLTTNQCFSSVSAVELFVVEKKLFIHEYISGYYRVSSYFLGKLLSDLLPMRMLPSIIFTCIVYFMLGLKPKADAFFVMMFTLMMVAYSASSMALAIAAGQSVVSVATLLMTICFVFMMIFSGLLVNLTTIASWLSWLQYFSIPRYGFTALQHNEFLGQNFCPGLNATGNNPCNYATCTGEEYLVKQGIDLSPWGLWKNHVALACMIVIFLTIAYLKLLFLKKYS

c1ccc2occc2c1
not listed: [17] | [18] | [19]
inactive: all other assays above

Cc1occc(=O)c1O
not listed: [1] | [5] | [18] | [19]
inactive: all other assays above

CC(C)NCC(O)c1ccc(O)c(O)c1 (centres undefined)
inactive: [3] | [5] | [6] | [7] | [13] | [14] | [16]
active: [1] 0.147 µM | [2] 238 nM | [8] 0.147 µM | [9] 0.128 µM | [10] 0.156 µM | [11] 0.182 µM | [12] 92.7 nM | [15] 0.261 µM

CC(C)c1cccc(C(C)C)c1
active: [1] 66.1 µM
not listed: [8] | [19]
inactive: all other assays above

O=C(O)CC(O)(CC(=O)O)C(=O)O
active: [1] 50 µM
not listed: [9] | [17] | [19]
inactive: all other assays above

CC(=O)[C@@]1(O)CC[C@H]2[C@@H]3CCC4=CC(=O)CC[C@]4(C)[C@H]3CC[C@@]21C
active: [11] 39.6 µM | [15] 50 µM
not listed: [1] | [17]
inactive: all other assays above

Cn1cnc2c1c(=O)[nH]c(=O)n2C
not listed: [1] | [5] | [17]
inactive: all other assays above

O=C(NS(=O)(=O)/C=C/c1cccs1)c1ccc(F)cc1Br
active: [1] 50 µM | [5] 13.2 µM | [8] 50 µM | [9] 7.3 µM | [10] 9.27 µM | [15] 50 µM
not listed: [18] | [19]
inactive: all other assays above
